Screening data deposited in PubChem BioAssay by National Center for Advancing Translational Sciences (NCATS).
Rows were chosen to be rich in hits. Some 1.1% of all compounds tested hit in one or more screens of this group.
HTT aggregate: mutant huntingtin aggregation inhibition; PC12 HttQ103-GFP aggregates, Acumen cytometry, 40 h; Potency, µM (doses to about 46.1 µM), hits mostly inhibitors; 1.1% of 220,000 active; further: nearly all actives have a fitted effect of over 60% in size
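PC12 cells with ecdysone-inducible HTT exon1 Q103-GFP, induced by 100 nM tebufenozide, given compounds in a concentration series. GFP aggregates (1–25 um, 6 SD above background) counted in lysates by laser-scanning cytometry, 488 nm excitation.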
NPSR antag: neuropeptide S receptor (human) antagonism, cAMP | Q6W5P4 | CHO-NPSR cells, cAMP TR-FRET, antagonist mode | 1% of 220,000 active | Potency, µM (highest dose often 38.3 µM), actives largely listed as inhibitors; further: nearly all actives have a fitted effect of over 50% in size
Target sequence (Q6W5P4 whole entry, looked up): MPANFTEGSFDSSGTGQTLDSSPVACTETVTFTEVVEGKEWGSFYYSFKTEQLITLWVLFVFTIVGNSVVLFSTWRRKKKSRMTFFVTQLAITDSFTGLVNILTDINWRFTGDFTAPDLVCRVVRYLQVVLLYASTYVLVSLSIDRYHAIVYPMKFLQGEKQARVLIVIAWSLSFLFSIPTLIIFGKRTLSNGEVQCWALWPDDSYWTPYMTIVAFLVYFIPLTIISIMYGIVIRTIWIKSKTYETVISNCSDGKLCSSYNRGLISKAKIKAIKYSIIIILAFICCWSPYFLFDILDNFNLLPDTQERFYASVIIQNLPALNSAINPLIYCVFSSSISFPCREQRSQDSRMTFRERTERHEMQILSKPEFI
mIDH1 inhibitor: inhibitors of human mutant IDH1 R132H; AID 602179; IDH1-R132H enzyme, NADPH consumption, diaphorase/resazurin fluorescence; 0.093% of 390,000 active; Potency, µM (top dose mostly 76.6 µM), usual class: inhibitors; O75874; further: nearly all actives have a fitted effect of over 65% in size
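IDH1-R132H (0.5 ug/mL) preincubated 30 min with compound, then NADPH (0.016 mM) and alpha-KG (2 mM) added; 80 min at RT, pH 7.5. Remaining NADPH coupled via diaphorase/resazurin to fluorescence (540/590 nm); concentration-response curves normalized to no-enzyme control.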
AT treatment: potential ataxia-telangiectasia treatment | 0.19% of 320,000 active | Potency, µM (titrated, usually from 57.5 µM), actives largely listed as activators | F2112 A-T fibroblasts, KAP-1 phosphorylation AlphaLISA; neocarzinostatin DNA damage 30 min before lysis | AID 485349; further: nearly all actives have a fitted effect of over 45% in size
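hTERT-immortalized A-T patient fibroblasts (F2112), 500 cells/well in OPTI-MEM, 1% FBS, got compounds for 60 min, then NCS for 30 min at 37C. Lysates were then assayed for phospho-KAP-1 by AlphaLISA (anti-pKAP1 donor, anti-KAP1 acceptor beads), 6 hr at 25C.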
HTT ATP protect: protects HTT-Q103 PC12 cells, measured by ATP; PC12 HTT-Q103 induced, cytoprotection, ATP luminescence, 40 h; Potency, µM (series often up to 56.4 µM), usual class: activators; 0.14% of 230,000 active; further: nearly all actives have a fitted effect of over 45% in size
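Rat PC12, Q103 Htt exon1-GFP fusion, ecdysone promoter; tebufenozide inducer 100 nM final; compound titration; qHTS, 1500 cells/well; ATPlite luminescent read.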
IDH1 autofl: autofluorescence interference, mutant IDH1 hit counter-screen; shares compounds with mIDH1 inhibitor; Resorufin detection reagent fluorescence interference, cell-free; inhibition of signal, % at 51.2 µM; 750 tested, under 10 active
WT IDH1 inh: inhibits human wild-type IDH1, mutant selectivity check; shares compounds with mIDH1 inhibitor; WT IDH1 enzyme, NADPH diaphorase/resazurin fluorescence; Potency, µM (doses to about 115 µM), hits mostly inhibitors; 9% of 750 active; further: nearly all actives have a fitted effect of over 55% in size
mIDH1 confirm: mutant IDH1 (human) inhibition, confirmed. 83% of 750 active. AID 624002. Potency, µM (top dose mostly 76.6 µM), hits mostly inhibitors. shares compounds with mIDH1 inhibitor. IDH1 R132H enzyme, NADPH diaphorase/resazurin fluorescence; further: nearly all actives have a fitted effect of over 50% in size
A number is an active result; [ ] = another dose, or the depositor's remark. The call rests on the fitted dose curve; in most records, active means well fitted curve in the direction sought with a large enough effect; inconclusive means small, poorly fitted or top-dose-only effect, or another doubt; inactive means no such curve, though single readings can be large; an effect the other way counts as inactive or inconclusive.

Results for CN[C@H](C)CCC=C(C)C ?
HTT aggregate: inactive; HTT ATP protect: inactive

What do the screens show for `O=C(NCCCc1nc2ccccc2n1Cc1ccccc1F)c1ccco1`?
mIDH1 inhibitor: inactive

How did Nc1ncnc2nn([C@H]3O[C@@H](CO)[C@@H](O)[C@H]3O)nc12 do in these assays?
HTT ATP protect: inactive[10 µM]

Results for CCCN(CCc1ccccc1)[C@H]1CCc2c(O)cccc2C1 ?
HTT ATP protect: inactive[1.9 µM]

Results for CCCc1nn(C)c(C(=O)Nc2ccc(C(C)(C)C)cc2)c1Cl ?
HTT aggregate: inactive; NPSR antag: inactive; mIDH1 inhibitor: inactive; AT treatment: 35µM

What do the screens show for `CC(=O)C1=C(C)NC(SCC(=O)c2cc(Cl)ccc2Cl)=C(C#N)C1c1ccco1` (configuration not stated)?
HTT aggregate: inconclusive; NPSR antag: 10µM; mIDH1 inhibitor: inactive; AT treatment: inactive; HTT ATP protect: inactive

What do the screens show for `C/C(=N/Nc1nc(C)cc(=O)[nH]1)C(=O)O`?
HTT ATP protect: inactive[10 µM]

Results for Cc1ccc(-n2nnc3c(=O)n(CC(=O)OCc4ccccc4)cnc32)cc1 ?
HTT aggregate: 0.0028µM; NPSR antag: inactive; mIDH1 inhibitor: inactive; AT treatment: inactive

Results for CC(C)C1Cc2c(sc3[nH]c(=S)n(Cc4ccccc4)c(=O)c23)CO1 (configuration not stated) ?
HTT aggregate: inconclusive; NPSR antag: 10µM; mIDH1 inhibitor: inactive; AT treatment: inactive; HTT ATP protect: inactive

What do the screens show for `CCOc1ccc(NC(=O)Cc2ccc(NC(=O)N3CCCCc4ccccc43)cc2)cc1`?
mIDH1 inhibitor: inactive

How did CCCCc1nc2c(c3c1C[C@H](C)OC3)CN(S(=O)(=O)c1ccc(C#N)cc1)CC2 do in these assays?
HTT ATP protect: inactive[10 µM]

How did Cn1c2ccccc2c(=O)c2c(=O)n(-c3ccccc3)c(C3CCCCC3)nc21 do in these assays?
HTT aggregate: inactive; NPSR antag: inactive; mIDH1 inhibitor: 11.7µM; AT treatment: inactive; HTT ATP protect: inactive[10 µM]; IDH1 autofl: inactive; WT IDH1 inh: 25.1µM; mIDH1 confirm: 4.47µM

Results for COc1cc([N+](=O)[O-])c2ncsc2c1 ?
HTT aggregate: inactive; NPSR antag: inactive; mIDH1 inhibitor: inactive; AT treatment: inactive

How did Cc1ccc(CCNC(=O)c2ccc3c(c2)c(C)c(C)n3Cc2ccccc2)cc1 do in these assays?
mIDH1 inhibitor: inactive

Results for COc1cc(NC(=O)c2cc3cc4ccc(C)cc4nc3o2)cc(OC)c1OC ?
mIDH1 inhibitor: inactive
